Active and inactive are the calls of the source. Rule for the calls: active = hit-call score of the fitted dose curve at least 0.9, where 1 is the maximum; inactive = score below 0.9.

The results in this text go back to PubChem BioAssay (EPA / NIEHS).

Hepatocyte nuclear factor 6 (Homo sapiens), sequence (Q9UBC0 whole entry, looked up): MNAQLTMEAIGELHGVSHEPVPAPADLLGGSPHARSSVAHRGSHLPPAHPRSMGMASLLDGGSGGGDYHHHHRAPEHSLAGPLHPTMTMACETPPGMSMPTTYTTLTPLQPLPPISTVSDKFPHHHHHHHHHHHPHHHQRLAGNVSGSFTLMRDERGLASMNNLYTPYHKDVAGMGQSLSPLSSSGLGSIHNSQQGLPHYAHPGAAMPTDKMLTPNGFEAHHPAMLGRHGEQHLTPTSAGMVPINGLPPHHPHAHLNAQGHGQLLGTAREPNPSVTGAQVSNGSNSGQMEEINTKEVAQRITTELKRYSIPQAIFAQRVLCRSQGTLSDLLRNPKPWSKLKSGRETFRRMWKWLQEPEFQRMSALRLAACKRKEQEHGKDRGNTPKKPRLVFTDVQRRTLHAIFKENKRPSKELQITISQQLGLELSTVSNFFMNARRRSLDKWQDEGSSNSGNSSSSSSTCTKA

This test addresses Hepatocyte nuclear factor 6 (Homo sapiens) (UniProt Q9UBC0). The test is described as follows: ATG_HNF6_CIS: Attagene CIS-FACTORIAL HepG2 Assay for human Hepatocyte Nuclear Factor 6 (HNF6) (AID 2282952). The settings on record: HepG2 Attagene cis-factorial HNF6 reporter transcription; actives raise or lower the signal. The procedure:
ATG_CIS is a cell-based, multiplexed-readout assay that uses HepG2, a human liver cell line, with measurements taken at 24 hours after chemical dosing in a 24-well plate.ATG_HNF6_CIS is one of 52 assay component(s) measured or calculated from the ATG_CIS assay. It is designed to make measurements of mRNA induction, a form of inducible reporter, as detected with fluorescence intensity signals by Reverse transcription polymerase chain reaction (RT-PCR) and Capillary electrophoresis technology.Data from the assay component ATG_HNF6_CIS was analyzed into 1 assay endpoint. This assay endpoint, ATG_HNF6_CIS, was analyzed with bidirectional fitting relative to DMSO as the negative control and baseline of activity. Using a type of inducible reporter, measures of mRNA for gain or loss-of-signal activity can be used to understand the reporter gene at the transcription factor-level as they relate to the gene ONECUT1. Furthermore, this assay endpoint can be referred to as a primary readout, because this assay has produced multiple assay endpoints where this one serves a reporter gene function. To generalize the intended target to other relatable targets, this assay endpoint is annotated to the dna binding intended target family, where the subfamily is homeobox protein.
Human liver HepG2 cells are transiently transfected with multiple reporter transcription units (MRTUs) in 6-well plates using FuGene 6 reagent (Roche; 3 ml FuGene/1 mg DNA). The MRTU constructs are regulated by a cis-regulating element (promoter). […] A major difference between the CIS and TRANS system is that in CIS activities of endogenous TFs are measured, whereas the TRANS assay evaluates changes in activities of exogenous, chimeric NR-Gal4 proteins. […] At the end of 24 hour incubation, total RNA was isolated using TriZol reagent (Invitrogen). The isolated RNA is then reverse-transcribed using oligo(dT) primer and Mo-MLV reverse transcriptase (Invitrogen) with DNAse I (Ambion) treatment for 30 min. The one-tenth of the produced cDNA was amplified by PCR using Taq DNA polymerase (Invitrogen) and two reporter sequence-specific primers. The PCR products were fluorescently labeled by primer extension with 6-arboxyfluorescein (6-FAM) 5'-labeled reporter sequence-specific primer (2 min at 95 C, 20 s at 68 C and 10 min at 72 C) and these products were digested with 5U of HpaI (New England Biolabs) for 2h at 37 C. The fragments were purified using Qiaquick PCR columns (Qiagen), analyzed on an ABI 3130xL genetic analyzer (Applied Biosystems) with peak positions identified by using a set of X-rhodamine (ROX)-labeled MapMarker1000 molecular weight standards (BioVentures). The raw capillary electrophoresis data was processed using Attagraph software (Attagene).
Turning to `CNC`, the call was inactive.

Take `O=C(O)C(F)(F)C(F)(F)C(F)(F)C(F)(F)C(F)(F)C(F)(F)C(F)(F)C(F)(F)C(F)(F)C(F)(F)F`: the result was inactive.

With `COS(=O)(=O)c1ccc(C)cc1`, the molecule was called inactive.

Take `CCOP(=S)(OCC)SCCS(=O)(=O)CC`: the call was inactive.

Broadly, the AC50 is the concentration giving half of the maximal activity seen. As to `C=C(C)C(=O)[O][Sn]([CH2]CCC)([CH2]CCC)[CH2]CCC`, the concentration at half-maximal activity (AC50) was 0.656 µM (active).

For `O=C(O)C(Cl)(Cl)Cl`, the molecule was called inactive.

As for `CCOC(=O)Nc1cccc(OC(=O)Nc2ccccc2)c1`, the outcome was inactive.

Regarding `CCC(C)c1cccc(C(C)CC)c1O` (stereo not given), the call was inactive.

For `CC(C)(c1ccccc1)c1ccc(O)c(C(C)(C)c2ccccc2)c1`, the result was inactive.

For the molecule `BrCCBr`, the call was inactive.

Consider `CC(C)c1cccc(C(C)C)c1O`, for which the molecule was called inactive.

Regarding `ClC1=C(Cl)[C@]2(Cl)[C@@H]3[C@@H](Cl)[C@@H](Cl)C[C@@H]3[C@@]1(Cl)C2(Cl)Cl`, the call was inactive.

Turning to `N#CN=C(N)N`, the outcome was inactive.

With `O=Cc1cccc(Oc2ccccc2)c1`, the result was inactive.

As for `CCOP(=O)(CN(CCO)CCO)OCC`, the molecule was classed as inactive.

Regarding `O=C(c1ccccc1)C(Cl)Cl`, the result was inactive.

On to `CC(C)(C)c1cc(O)ccc1O`, for which the call was inactive.

Turning to `[O-][Cl+2]([O-])O`, the molecule was classed as inactive.

In the case of `CCOP(=S)(OCC)SCSP(=S)(OCC)OCC`, the outcome was inactive.

As to `C=CC#N`, the result was inactive.

For the molecule `CCC[CH2][Sn]([Cl])([Cl])[Cl]`, the outcome was inactive.

On to `CC(C)CCCCCCOC(=O)c1ccccc1C(=O)OCCCCCCC(C)C`, for which the molecule was classed as inactive.

For the molecule `C[C@]12CC[C@H](O)CC1=CC[C@@H]1[C@@H]2CC[C@]2(C)C(=O)CC[C@@H]12`, the molecule was called inactive.

For the molecule `C=C(C)C#N`, the outcome was inactive.

As to `ClC1=C(Cl)[C@]2(Cl)[C@H]3[C@H]([C@H]4C=C[C@H]3C4)[C@@]1(Cl)C2(Cl)Cl`, the molecule was called inactive.

As for `CC(Br)C(=O)O` (stereo not given), the outcome was inactive.

`COC(=O)Cc1ccccc1`: the molecule was classed as inactive.

As for `CCC1(c2ccc(N)cc2)CCC(=O)NC1=O` (stereo not given), the call was inactive.

As for `CCc1ccccc1C`, the outcome was inactive.

Regarding `O=C(OC1CCCCC1)c1ccccc1C(=O)OC1CCCCC1`, the molecule was called inactive.

Regarding `CCCCC(CC)CO[N+](=O)[O-]` (stereo not given), the concentration at half-maximal activity (AC50) is 151 µM (active).

`CC(=O)C(Cl)C(=O)N(C)C` (stereo not given): the call was inactive.

With `Clc1ccc(COC(Cn2ccnc2)c2ccc(Cl)cc2Cl)cc1` (stereo not given), the result was inactive.

For `C=CC(=O)OCCCCCC(C)C`, the result was inactive.

Consider `CCN1CCC2(CC1)COc1cc3c(cc12)N(C(=O)c1ccc(-c2ccc(-c4nnc(C)o4)cc2C)cc1)CC3`, for which the result was inactive.

For `O=C/C=C/c1ccccc1`, the molecule was called inactive.

Regarding `CCOP(=S)(OCC)Oc1nc(Cl)c(Cl)cc1Cl`, the molecule was classed as inactive.

For the molecule `O=C(O)Cc1ccccc1`, the molecule was classed as inactive.

`CCCCP(CCCC)CCCC`: the outcome was inactive.

In the case of `COc1ccc(OC)c(C=O)c1`, the result was inactive.
